# Measurements: PubChem BioAssay (NCATS)
# Records with an inconclusive call do not appear. A number with no mark means an inactive call. Activity calls are given as the source filed them. Calls follow the shape of the dose curve; as a rule, active = well fitted inhibition curve with a large enough effect; inconclusive = small, poorly fitted or top-dose-only effect; inactive = flat fitted curve, though single readings scatter.
# What was measured:
# Assay in all cases: Cytotoxic Profiling of Annotated Libraries Using Quantitative High-Throughput Screening (AID 1296008); also: nearly all actives have a fitted effect of over 60% in size
# Conditions in all cases: Five cell lines viability, CellTiter-Glo ATP luminescence, 48-72 h; max response: stronger effect = lower value
# CRL-7250 = system: CRL-7250
# How it was run: (§1)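 Cells exposed to compounds for 48 or 72 hr at 37 degrees Celsius. Viability read as ATP-coupled luminescence with CellTiter-Glo after 10 min at room temperature.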
# HEK293 = system: HEK293
# How it was run: as §1
# HaCat = system: HaCat
# How it was run: as §1
# KB-3-1 = system: KB-3-1
# How it was run: as §1
# NIH3T3 = system: NIH3T3
# How it was run: as §1
# % is scaled to controls: 0 for no effect and ±100 for the full control effect; potency is read from the fitted curve at half-maximal effect.
compound,measurement,setting,value
CC(C)=CCC/C(C)=C/CCC1(C)Oc2c(c(O)cc3c2CN(C(CCC(=O)O)C(=O)O)C3=O)CC1O (stereo not given),max response,CRL-7250,-8.75%
same,max response,HEK293,-4.48%
same,max response,HaCat,-10.3%
same,outcome,KB-3-1,inactive
same,max response,NIH3T3,-11%
CN[C@@H]1[C@H](O[C@H]2[C@H](O[C@@H]3[C@@H](O)[C@H](O)[C@@H](N=C(N)N)[C@H](O)[C@H]3N=C(N)N)O[C@@H](C)[C@]2(O)C=O)O[C@@H](CO)[C@H](O)[C@H]1O,max response,CRL-7250,2.94%
same,max response,HEK293,4.73%
same,max response,HaCat,-17.2%
same,outcome,KB-3-1,inactive
same,max response,NIH3T3,-1.39%
COC(=O)[C@@]1(c2ccc(C)cc2)C[C@H]1CN1CCC(O)(c2ccccc2)CC1,max response,CRL-7250,3.12%
same,max response,HEK293,-9.08%
same,max response,HaCat,-4.07%
same,max response,KB-3-1,-2.51%
same,max response,NIH3T3,-2.42%
CC1=C(C)C(=O)OC(C(C)C2CCC3C4CC=C5CC(OC6OC(COC7OC(CO)C(O)C(O)C7O)C(O)C(O)C6O)CC(O)C5(C)C4CCC23C)C1 (stereo not given),max response,CRL-7250,-1.46%
same,max response,HEK293,-1.67%
same,max response,HaCat,-17.7%
same,max response,KB-3-1,8.05%
same,max response,NIH3T3,3.09%
CC1(C)CCCC2(C)C1C(O)C=C(CO)C2(O)CO (stereo not given),outcome,CRL-7250,inactive
same,max response,HEK293,-0.916%
same,max response,HaCat,-4.77%
same,outcome,KB-3-1,inactive
same,max response,NIH3T3,-1.11%
CC1(C(=O)O)CCCC2(C)C3=CCC4CC3(CCC12)CC4CO (stereo not given),max response,CRL-7250,-23%
same,max response,HEK293,-3.78%
same,max response,HaCat,2.08%
same,max response,KB-3-1,2.22%
same,max response,NIH3T3,-1.37%
COc1cc2c(cc1OC)CC(=O)N(CCCNC[C@H]1Cc3cc(OC)c(OC)cc31)CC2,outcome,CRL-7250,inactive
same,max response,HEK293,-6.01%
same,max response,HaCat,-2.44%
same,outcome,KB-3-1,inactive
same,max response,NIH3T3,-0.121%
CC[C@H](C)[C@H](NC(=O)[C@H]([C@@H](C)CC)N(C)C(C)=O)C(=O)N[C@H](C(=O)N[C@@H](CC(C)C)C(=O)[C@@]1(C)CO1)[C@@H](C)O,Potency,CRL-7250,29.1 nM (active)
same,Potency,HEK293,9.2 nM (active)
same,Potency,HaCat,36.6 nM (active)
same,Potency,KB-3-1,32.6 nM (active)
same,Potency,NIH3T3,58 nM (active)
CC1=CC2/C=C(\C)CC[C@@H](O)[C@@H](O)[C@@H]3O[C@@H]3C(=O)[C@]23C(=O)N[C@@H](CC(C)C)[C@@H]3[C@@H]1C (stereo not given in full),max response,CRL-7250,-29.8%
same,max response,HEK293,1.09%
same,max response,HaCat,-27.7%
same,max response,KB-3-1,-2.72%
same,max response,NIH3T3,1.23%
O=C(/C=C\c1ccc(O)cc1)N[C@@H](Cc1ccc(O)cc1)C(=O)O,max response,CRL-7250,-7.69%
same,max response,HEK293,1.95%
same,max response,HaCat,-12.4%
same,max response,KB-3-1,1.07%
same,max response,NIH3T3,-0.22%
COc1cc(C(=O)O)ccc1OC1OC(CO)C(O)C(O)C1O (stereo not given),outcome,CRL-7250,inactive
same,max response,HEK293,-3.87%
same,max response,HaCat,0.774%
same,outcome,KB-3-1,inactive
same,max response,NIH3T3,-5.21%
O=C(OC[C@@]1(O)CO[C@@H](O[C@H]2[C@H](Oc3ccc(O)cc3)O[C@H](CO)[C@@H](O)[C@@H]2O)[C@@H]1O)c1ccc(O)cc1,outcome,CRL-7250,inactive
same,max response,HEK293,-7.32%
same,max response,HaCat,-0.439%
same,max response,KB-3-1,-1.14%
same,max response,NIH3T3,-2.03%
C[C@@H]1CCC/C=C/[C@H]2CC(=O)C[C@@H]2[C@@H](O)/C=C/C(=O)O1,max response,CRL-7250,-3.74%
same,max response,HEK293,-12%
same,max response,HaCat,-12.2%
same,max response,KB-3-1,8.18%
same,max response,NIH3T3,-2.1%
CC1=CC(=O)CC(C)(CO)C1(O)/C=C/C(C)O[C@@H]1O[C@H](CO)[C@@H](O)[C@H](O)[C@H]1O (stereo not given in full),max response,CRL-7250,-0.153%
same,max response,HEK293,-1.52%
same,max response,HaCat,2.49%
same,max response,KB-3-1,-2.84%
same,max response,NIH3T3,-3.42%
COc1cc(N2CCOCC2)ccc1Nc1ncc(Cl)c(Nc2ccccc2NS(C)(=O)=O)n1,max response,CRL-7250,-96.5%
same,Potency,HEK293,1840 nM (active)
same,Potency,HaCat,4610 nM (active)
same,Potency,KB-3-1,2310 nM (active)
same,Potency,NIH3T3,6510 nM (active)
C/C(=C\CC[C@@H](C)[C@H]1CC(O)[C@@]2(C)C3CC[C@H]4C(C)(C)[C@@H](OC5OCC(O)C(O)C5OC5OC(CO)C(O)C(O)C5O)CC[C@@]45C[C@@]35CC(O)[C@]12C)C(=O)O (stereo not given in full),max response,CRL-7250,-2.5%
same,max response,HEK293,0.167%
same,max response,HaCat,-0.726%
same,max response,KB-3-1,6%
same,max response,NIH3T3,-27.1%
CC(C)CC1NC(=O)C(C)NC(=O)C(CC(C)C)OC(=O)CCCNC1=O (stereo not given),max response,CRL-7250,-2.1%
same,max response,HEK293,-5.55%
same,max response,HaCat,-8.69%
same,outcome,KB-3-1,inactive
same,max response,NIH3T3,-22.2%
